Columns and labels:
[1] = target: Serine/threonine-protein kinase PAK 4 (Homo sapiens) (UniProt O96013); conditions: at 1 µM
[2] = target: Serine/threonine-protein kinase PAK 4 (Homo sapiens) (UniProt O96013); conditions: at 10 µM
[3] = target: Serine/threonine-protein kinase PAK 5 (Homo sapiens) (UniProt Q9P286); conditions: at 1 µM
[4] = target: Serine/threonine-protein kinase PAK 5 (Homo sapiens) (UniProt Q9P286); conditions: at 10 µM
[5] = target: Serine/threonine-protein kinase PAK 6 (Homo sapiens) (UniProt Q9NQU5); conditions: at 1 µM
Serine/threonine-protein kinase PAK 6 (Homo sapiens), sequence (Q9NQU5 whole entry, looked up, the tested form may be a part): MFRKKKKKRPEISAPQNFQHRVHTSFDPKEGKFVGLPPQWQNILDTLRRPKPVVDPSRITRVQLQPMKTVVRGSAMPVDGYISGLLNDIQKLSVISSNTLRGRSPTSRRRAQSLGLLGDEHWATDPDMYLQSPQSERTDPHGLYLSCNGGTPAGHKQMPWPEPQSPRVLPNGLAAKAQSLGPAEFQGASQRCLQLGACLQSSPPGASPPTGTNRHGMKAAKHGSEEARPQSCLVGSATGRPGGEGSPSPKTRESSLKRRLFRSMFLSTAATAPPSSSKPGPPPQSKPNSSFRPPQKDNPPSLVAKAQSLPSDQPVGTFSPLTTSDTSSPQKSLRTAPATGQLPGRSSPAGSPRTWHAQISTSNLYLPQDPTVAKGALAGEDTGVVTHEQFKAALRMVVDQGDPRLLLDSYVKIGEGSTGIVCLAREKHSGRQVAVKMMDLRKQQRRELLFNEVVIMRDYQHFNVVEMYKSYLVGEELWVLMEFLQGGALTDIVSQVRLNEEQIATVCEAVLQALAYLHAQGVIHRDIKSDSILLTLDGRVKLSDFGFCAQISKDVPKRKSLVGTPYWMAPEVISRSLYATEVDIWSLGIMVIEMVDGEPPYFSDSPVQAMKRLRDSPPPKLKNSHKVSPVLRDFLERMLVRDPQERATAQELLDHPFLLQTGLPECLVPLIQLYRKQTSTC

[6] = target: Serine/threonine-protein kinase PAK 6 (Homo sapiens) (UniProt Q9NQU5); conditions: at 10 µM
[7] = target: PAS domain-containing serine/threonine-protein kinase (Homo sapiens) (UniProt Q96RG2); conditions: at 10 µM
[8] = target: Activated CDC42 kinase 1 (Homo sapiens) (UniProt Q07912); conditions: at 1 µM
Activated CDC42 kinase 1 (Homo sapiens), sequence (Q07912 whole entry, looked up): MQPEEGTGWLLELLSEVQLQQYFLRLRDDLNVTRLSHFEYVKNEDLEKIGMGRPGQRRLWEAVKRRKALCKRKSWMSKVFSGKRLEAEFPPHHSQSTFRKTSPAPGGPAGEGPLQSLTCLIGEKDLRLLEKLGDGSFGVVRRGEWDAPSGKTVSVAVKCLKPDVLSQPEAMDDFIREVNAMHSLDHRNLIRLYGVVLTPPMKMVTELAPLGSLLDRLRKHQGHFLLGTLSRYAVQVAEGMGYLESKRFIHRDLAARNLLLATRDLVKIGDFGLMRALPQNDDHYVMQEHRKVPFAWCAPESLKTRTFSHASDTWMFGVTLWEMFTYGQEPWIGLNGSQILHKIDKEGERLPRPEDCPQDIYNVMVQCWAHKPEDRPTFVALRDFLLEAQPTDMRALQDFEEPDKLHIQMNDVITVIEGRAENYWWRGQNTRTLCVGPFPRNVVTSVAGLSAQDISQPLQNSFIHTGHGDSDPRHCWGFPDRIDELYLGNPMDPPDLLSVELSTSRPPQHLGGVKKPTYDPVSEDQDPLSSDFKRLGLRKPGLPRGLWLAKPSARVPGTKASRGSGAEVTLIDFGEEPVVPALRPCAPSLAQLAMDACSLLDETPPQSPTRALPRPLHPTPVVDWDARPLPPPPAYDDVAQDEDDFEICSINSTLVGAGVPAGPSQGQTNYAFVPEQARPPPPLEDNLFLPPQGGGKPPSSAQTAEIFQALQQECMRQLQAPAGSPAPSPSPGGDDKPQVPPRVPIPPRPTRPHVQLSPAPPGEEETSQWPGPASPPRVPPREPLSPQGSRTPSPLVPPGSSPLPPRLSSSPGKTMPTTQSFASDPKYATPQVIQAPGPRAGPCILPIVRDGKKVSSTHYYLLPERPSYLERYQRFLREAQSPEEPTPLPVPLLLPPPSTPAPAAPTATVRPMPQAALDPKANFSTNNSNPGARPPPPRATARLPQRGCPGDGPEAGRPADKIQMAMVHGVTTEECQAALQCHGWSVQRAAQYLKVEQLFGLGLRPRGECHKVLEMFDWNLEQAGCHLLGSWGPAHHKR

[9] = target: Activated CDC42 kinase 1 (Homo sapiens) (UniProt Q07912); conditions: at 10 µM
[10] = target: ALK tyrosine kinase receptor (Homo sapiens) (UniProt Q9UM73); conditions: at 1 µM
ALK tyrosine kinase receptor (Homo sapiens), sequence (Q9UM73 19-1620 limits assumed): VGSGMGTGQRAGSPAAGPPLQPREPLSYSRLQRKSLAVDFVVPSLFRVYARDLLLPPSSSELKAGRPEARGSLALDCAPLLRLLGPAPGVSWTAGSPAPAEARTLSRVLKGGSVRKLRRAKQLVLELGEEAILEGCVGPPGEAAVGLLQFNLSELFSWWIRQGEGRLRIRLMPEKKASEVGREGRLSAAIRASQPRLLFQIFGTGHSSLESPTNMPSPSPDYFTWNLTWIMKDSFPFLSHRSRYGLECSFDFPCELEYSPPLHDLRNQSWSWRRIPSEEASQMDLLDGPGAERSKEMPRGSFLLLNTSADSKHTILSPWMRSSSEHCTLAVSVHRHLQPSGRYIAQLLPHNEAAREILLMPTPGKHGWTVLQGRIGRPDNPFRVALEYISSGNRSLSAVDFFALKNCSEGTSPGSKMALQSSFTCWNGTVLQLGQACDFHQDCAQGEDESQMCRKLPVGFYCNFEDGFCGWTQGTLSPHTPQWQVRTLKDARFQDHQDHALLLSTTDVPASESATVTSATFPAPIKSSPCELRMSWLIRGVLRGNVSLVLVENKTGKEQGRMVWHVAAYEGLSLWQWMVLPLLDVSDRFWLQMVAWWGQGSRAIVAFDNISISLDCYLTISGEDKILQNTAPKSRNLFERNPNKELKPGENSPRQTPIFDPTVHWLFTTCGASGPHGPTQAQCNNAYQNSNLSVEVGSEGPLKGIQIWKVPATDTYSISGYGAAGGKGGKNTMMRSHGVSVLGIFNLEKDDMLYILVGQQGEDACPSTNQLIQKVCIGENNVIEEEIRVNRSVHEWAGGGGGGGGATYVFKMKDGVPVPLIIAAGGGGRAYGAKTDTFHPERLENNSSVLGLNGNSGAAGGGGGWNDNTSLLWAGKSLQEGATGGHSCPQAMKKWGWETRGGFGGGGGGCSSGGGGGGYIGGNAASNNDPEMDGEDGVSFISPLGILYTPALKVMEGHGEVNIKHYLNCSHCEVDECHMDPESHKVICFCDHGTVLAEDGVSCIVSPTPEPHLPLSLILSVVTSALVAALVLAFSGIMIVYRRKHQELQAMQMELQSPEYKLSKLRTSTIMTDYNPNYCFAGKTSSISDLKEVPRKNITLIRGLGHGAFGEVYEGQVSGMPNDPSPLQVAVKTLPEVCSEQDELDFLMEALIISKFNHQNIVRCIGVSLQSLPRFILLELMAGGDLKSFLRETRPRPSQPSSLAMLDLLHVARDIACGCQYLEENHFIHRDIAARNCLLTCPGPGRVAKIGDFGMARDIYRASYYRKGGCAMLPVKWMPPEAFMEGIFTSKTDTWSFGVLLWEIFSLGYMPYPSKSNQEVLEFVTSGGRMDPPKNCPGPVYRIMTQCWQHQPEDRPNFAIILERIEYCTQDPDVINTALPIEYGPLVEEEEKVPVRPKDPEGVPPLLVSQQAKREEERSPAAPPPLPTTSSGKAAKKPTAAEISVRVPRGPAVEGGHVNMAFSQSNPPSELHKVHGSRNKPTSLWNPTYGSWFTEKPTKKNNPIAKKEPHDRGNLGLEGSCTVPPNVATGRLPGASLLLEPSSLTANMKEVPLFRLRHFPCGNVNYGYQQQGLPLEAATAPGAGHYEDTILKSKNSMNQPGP

Serine/threonine-protein kinase PAK 5 (Homo sapiens), sequence (Q9P286 whole entry, looked up): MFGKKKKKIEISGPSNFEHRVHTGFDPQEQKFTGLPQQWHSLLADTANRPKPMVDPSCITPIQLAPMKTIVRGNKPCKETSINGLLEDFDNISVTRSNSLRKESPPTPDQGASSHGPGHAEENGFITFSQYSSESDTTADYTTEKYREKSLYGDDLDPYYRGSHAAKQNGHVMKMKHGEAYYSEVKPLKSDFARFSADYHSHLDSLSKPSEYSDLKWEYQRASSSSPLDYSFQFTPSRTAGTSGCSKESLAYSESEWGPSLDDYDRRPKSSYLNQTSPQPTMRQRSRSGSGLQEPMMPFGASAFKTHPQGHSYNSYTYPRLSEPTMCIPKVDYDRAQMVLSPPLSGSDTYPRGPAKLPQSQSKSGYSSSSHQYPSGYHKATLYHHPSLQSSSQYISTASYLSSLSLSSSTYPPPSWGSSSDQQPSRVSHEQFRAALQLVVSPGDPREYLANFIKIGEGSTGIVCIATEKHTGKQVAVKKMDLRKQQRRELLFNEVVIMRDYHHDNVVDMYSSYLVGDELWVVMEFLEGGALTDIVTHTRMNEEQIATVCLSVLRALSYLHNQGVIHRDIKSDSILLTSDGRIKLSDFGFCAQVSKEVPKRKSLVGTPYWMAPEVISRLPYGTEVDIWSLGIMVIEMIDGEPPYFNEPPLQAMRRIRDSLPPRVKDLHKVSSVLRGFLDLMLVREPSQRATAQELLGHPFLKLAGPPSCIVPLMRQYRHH
Serine/threonine-protein kinase PAK 4 (Homo sapiens), sequence (O96013 whole entry, looked up): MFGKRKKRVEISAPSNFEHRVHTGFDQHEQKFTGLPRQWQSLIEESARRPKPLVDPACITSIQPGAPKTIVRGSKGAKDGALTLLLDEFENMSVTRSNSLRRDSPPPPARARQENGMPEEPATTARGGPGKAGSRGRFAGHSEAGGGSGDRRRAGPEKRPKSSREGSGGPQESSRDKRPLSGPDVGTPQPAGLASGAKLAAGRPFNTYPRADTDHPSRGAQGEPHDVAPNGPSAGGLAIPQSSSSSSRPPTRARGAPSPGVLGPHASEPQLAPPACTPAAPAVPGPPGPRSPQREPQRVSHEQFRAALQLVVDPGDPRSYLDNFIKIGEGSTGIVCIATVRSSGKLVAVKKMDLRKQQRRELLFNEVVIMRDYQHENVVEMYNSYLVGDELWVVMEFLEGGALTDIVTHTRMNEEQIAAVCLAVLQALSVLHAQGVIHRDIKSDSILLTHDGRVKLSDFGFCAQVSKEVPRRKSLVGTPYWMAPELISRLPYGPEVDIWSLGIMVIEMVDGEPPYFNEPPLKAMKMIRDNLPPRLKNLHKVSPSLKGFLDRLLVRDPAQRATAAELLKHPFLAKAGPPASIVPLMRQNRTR

SMILES	residual activity [1] [%]	residual activity [2] [%]	residual activity [3] [%]	residual activity [4] [%]	residual activity [5] [%]	residual activity [6] [%]	residual activity [7] [%]	residual activity [8] [%]	residual activity [9] [%]	residual activity [10] [%]
Nc1ncnc2c1c(-c1ccc(Oc3ccccc3)cc1)cn2C1CCCC1	89	64	76	44	91	63	43	4	1	76
CCOC(=O)c1c(C)[nH]c(/C=C2\C(=O)Nc3ccccc32)c1C	90	94			91	99	93	73	64	80
O=C1NC(=O)c2c1c1c3ccccc3[nH]c1n1cncc21	81	82		91	98	73	26	38	23	77
O=C1Cc2c([nH]c3ccc(Br)cc23)-c2ccccc2N1	25	3	35	17				24	3	88
COc1ccc(Cl)cc1NC(=O)Nc1cc(C)nc2ccccc12	96	88	80	100	91	88	43	90	80	77
c1ccc(-c2cnc(Nc3ccc(OCCN4CCCC4)cc3)s2)cc1	105	76					62	68	16	
NC(=O)Nc1sc(-c2ccc(F)cc2)cc1C(N)=O	55	14	67	27	88	40	96	10	2	78
O=c1cc(N2CCOCC2)oc2c1ccc1ccccc12	94	94	94	81		94	88	90	77	81
O=C(c1cc2cc(O)ccc2[nH]1)c1cc2cc(O)ccc2[nH]1	71	30			83	52		64	24	68
O=C1NC(=O)C(c2c[nH]c3ccccc23)=C1c1c[nH]c2ccccc12	98	65	99			77	39	73	21	
COc1cc2nccc(Oc3ccc(NC(=S)NC(=O)c4ccccc4C)cc3)c2cc1OC	88	90	83	67	95	64		24	8	79
Nc1n[nH]c2nc3ccccc3nc12	94	85	90	70	84	84		68	40	67
O=C1C(Cl)=C(N2C(=O)CCC2=O)C(=O)c2ccccc21	95	96	99	84		93	122	78	69	65
O=C(O)/C=C/c1cc(Br)c(Br)c(Br)c1Br	108	101		82	102	76	6	79	63	88
O=S(=O)(c1cccc2cnccc12)N1CCCNCC1	106	101								
CCCC(=O)Oc1ccc2[nH]c(C(=O)c3cc4ccccc4[nH]3)cc2c1	94	84	100		108	75	84	72	65	78
CCN(CC)CCNC(=O)c1c(C)[nH]c(/C=C2\C(=O)Nc3ccc(Cl)cc32)c1C	52	11	30	8	73	28	49	25	1	8
O=C1Nc2ccc(Cl)cc2/C1=C/c1cc(Cl)c(O)c(Cl)c1	91	68	73	62			29	48	7	68
CN(C)S(=O)(=O)c1ccc2c(c1)/C(=C/c1cc3c([nH]1)CCCC3)C(=O)N2	74	69			76	50		13	8	44
CC(C)(C)n1nc(Cc2cccc3ccccc23)c2c(N)ncnc21	88	61	88	77	98	79	71	6	2	89
Oc1cccc(-c2nc(N3CCOCC3)c3oc4ncccc4c3n2)c1	100	93	84	84	100	78		78	69	
CCCCc1c(-c2ccc(OC)cc2)[nH]c2nccnc12	60	68	63	64	92	60		24	5	70

SMILES	residual activity [1] [%]	residual activity [2] [%]	residual activity [3] [%]	residual activity [4] [%]	residual activity [5] [%]	residual activity [6] [%]	residual activity [7] [%]	residual activity [8] [%]	residual activity [9] [%]	residual activity [10] [%]
CC(C)c1nn(-c2c(Cl)cccc2Cl)c2nc(Cc3ccc(OCCO)cc3)[nH]c(=O)c12	84	32	73	21	79	51		63	31	78
O=c1cc(N2CCNCC2)oc2c(-c3ccccc3)cccc12	102	85	104	95	89	82	51	88	69	69
NCCNc1ncc(C(N)=O)c(Nc2cccc(C(F)(F)F)c2)n1	49	9	48	9	63	18	40	70	16	
O=C(NC(NC(=S)Nc1ccc(F)c([N+](=O)[O-])c1)C(Cl)(Cl)Cl)C(c1ccccc1)c1ccccc1 (stereo not drawn)	100	97		66		61	75	100	78	81
O=C(CCCc1ccc(-c2ccccc2F)cc1)Nc1ccc(O)cc1	103	91	104	95	96	103	108	89	75	88
Cn1sc(=O)n(Cc2ccccc2)c1=O	94	89	97	94	96	94	138	77	64	64
O=C(Nc1ccc(Cl)cc1)c1ccccc1NCc1ccncc1	100	99	117	128					76	
Cn1c2ccccc2c2c3c(c4c5ccccc5n(CCC#N)c4c21)CNC3=O	3	2	12	14	4	2	49	3	0	0
O=C1Cc2c([nH]c3ccc([N+](=O)[O-])cc23)-c2ccccc2N1	22	21	24	25	61	41		44	24	
COc1ccc(-c2cnc3c(-c4ccsc4)cnn3c2)cc1	99	94	94				94	71	68	
Nc1ncnc2c1cnn2-c1ccccc1			92		92	86	92	91	61	79
CN([C@@H](Cc1ccc(OS(=O)(=O)c2cccc3cnccc23)cc1)C(=O)N1CCN(c2ccccc2)CC1)S(=O)(=O)c1cccc2cnccc12			115	72	84	50	79	100		74
COc1ccc(COc2ccc(Cc3cnc(N)nc3N)cc2OC)cc1				100				79	68	74
O=C(Nc1nc2ccccc2n1CCN1CCOCC1)c1cccc([N+](=O)[O-])c1							84	81	55	70
Fc1ccc(-c2nc3n(c2-c2ccncc2)CCS3)cc1								87	79	86
O=c1cc(N2CCOCC2)oc2c(-c3ccccc3)cccc12						77	59	76	58	73
N#C/C(=C\c1ccc(O)c(O)c1)C(=O)NCc1ccccc1				85			55	88	62	
Nc1ncnc2[nH]nc(Nc3ccc(F)cc3)c12	111		104	97	102	81	62	60	17	82
Cc1cc(C)c(/C=C2\C(=O)Nc3ccccc32)[nH]1		69				62		52	18	37
O=C(c1ccccc1)c1ccc(N2CCOCC2)cc1O			92	114	82	85	78	94	72	78
NC(=O)c1cccc(-c2cc(Nc3ccc(OC(F)(F)F)cc3)ncn2)c1			92	84					86	
N#C/C(=C1/Nc2ccccc2S1)c1ccnc(NCCc2cccnc2)n1			84	72					12	64

SMILES	residual activity [1] [%]	residual activity [2] [%]	residual activity [3] [%]	residual activity [4] [%]	residual activity [5] [%]	residual activity [6] [%]	residual activity [7] [%]	residual activity [8] [%]	residual activity [9] [%]	residual activity [10] [%]
O=S(=O)(NCCNC/C=C/c1ccc(Br)cc1)c1cccc2cnccc12						55	81	77	43	
CCCCc1c(-c2ccc(O)cc2)[nH]c2nccnc12			56	36	94	47		26	6	71
N#Cc1c(NC(=O)c2cccc3ccccc23)sc2c1CCCC2					100	66	96	85	61	80
COc1ccc2c(c1)c(C1=C(c3c[nH]c4ccccc34)C(=O)NC1=O)cn2CCCN(C)C							32	65	21	80
COc1cc2ncnc(Nc3cccc(Cl)c3)c2cc1OC			109	84	102	87		34	6	100
O=C1NC(=O)C(c2cn(CCCO)c3ncccc23)=C1c1cnccn1					78	75	89	82	71	84
O=C1Nc2ccccc2/C1=C\c1c(Cl)[nH]c2ccccc12						85	67	84	48	81
CC(C)N(CCC(=O)c1ccc2ccccc2c1)Cc1ccccc1	88	79						68	63	74
CC(C)(C)c1nc2c3ccc(F)cc3c3c(=O)[nH]ccc3c2[nH]1						68		10	0	30
Nc1nccc(-c2c(-c3ccc(F)cc3)ncn2C2CCNCC2)n1									39	
COc1cc2nccc(Oc3ccc(NC(=O)Nc4cc(C)on4)c(Cl)c3)c2cc1OC			82	52	104	54	62	20	6	
CCN1/C(=C/C(C)=O)Sc2ccc(OC)cc21				80				81	64	
COc1cc2c(cc1OC)-c1n[nH]c(Nc3cccc(F)c3)c1C2					98	99				74
O=c1c(-c2ccc(F)cc2)c(-c2ccncc2)[nH]n1-c1ccc(Cl)cc1									66	
CCOc1nc(NC(=O)Cc2cc(OC)ccc2OC)cc(N)c1C#N					100	77		73	58	81
NC(=O)c1ccc(-c2nc(-c3ccc4c(c3)OCCO4)c(-c3ccccn3)[nH]2)cc1	99	98						79	68	74
CC(C)[C@H](CO)Nc1nc(Nc2cc(N)cc(Cl)c2)c2ncn(C(C)C)c2n1			57	12	26	5		29	9	
Nc1nc(Nc2ccc(S(N)(=O)=O)cc2)nn1C(=O)c1c(F)cccc1F		17	71	24	79	34		50	9	77
CSc1nc(-c2ccc(F)cc2)c(-c2ccnc(NC(C)c3ccccc3)c2)[nH]1 (stereo not drawn)		92	102	83	96	81	64	90	50	82
COc1ccc(CNC(=O)Nc2ncc([N+](=O)[O-])s2)cc1							110	77	55	70
O=C1NC(=O)C(c2cn(CCCn3ccnc3)c3ccccc23)=C1Nc1ccccc1		75						45	11	74

— ChEMBL document CHEMBL2218924, “A broad activity screen in support of a chemogenomic map for kinase signalling research and drug discovery” (Biochem J, 2013)
